According to PubChem BioAssay (EPA / NIEHS):
Values joined by “and” are separate entries in the source; they are usually repeats but may differ in a detail not shown here. Identical values can stand only once. Results filed as inconclusive are left out. Some compounds were tested as several samples or in several runs, with calls that do not always agree. Active and inactive are the calls of the source. How the source made its calls, unless noted: active means hit-call score of the fitted dose curve at least 0.9, where 1 is the maximum; inconclusive means response in the unintended direction; inactive means score below 0.9.

Legend:
[1] = ATG_PPRE_CIS: Attagene CIS-FACTORIAL HepG2 Assay for human Peroxisome Proliferator-activated Response Element (PPRE) (AID 2282958; active means hit-call score of the fitted dose curve at least 0.9, where 1 is the maximum; inactive means score below 0.9); settings: HepG2 PPRE cis-element reporter, Attagene transcription factor profiling; actives raise or lower the signal
Outline: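 Cells are first transfected transiently with the multiplexed reporter library, then dosed for 24 h. Total RNA is reverse-transcribed, amplified, fluorescently end-labeled and HpaI-cut before capillary electrophoresis; activity is fitted bidirectionally against DMSO controls.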

[2] = ATG_M_19_TRANS: Attagene TRANS-FACTORIAL HepG2 Assay for M19 Transcription Factor (Internal Marker) (AID 2282974); settings: HepG2 Attagene TRANS-FACTORIAL M19 internal marker reporter
Outline: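 Cells: human HepG2, transiently transfected with multiplexed reporter transcription units. Exposure: 24 h. Detection: RT-PCR of reporter mRNA with capillary electrophoresis. Analysis: gain-of-signal vs DMSO.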

[3] = ATG_GAL4_TRANS: Attagene TRANS-FACTORIAL HepG2 Assay for GAL4 (Internal Marker) (AID 2282976); settings: HepG2 Attagene TRANS GAL4 internal marker reporter
Outline: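 In transfected human HepG2 liver cells dosed 24 h, GAL4 reporter mRNA serves as a baseline marker. Detection by RT-PCR with fluorescent capillary electrophoresis, activity fitted upward relative to DMSO.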

[4] = target: Oxysterols receptor LXR-beta (Homo sapiens) (UniProt P55055); test: ATG_LXRb_TRANS: Attagene TRANS-FACTORIAL HepG2 Assay for human Liver X Receptor beta (LXRb) (AID 2282981); settings: HepG2 Attagene TRANS GAL4-LXRb reporter, mRNA
Outline: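 In this TRANS format, exogenous chimeric NR-Gal4 protein activity, not endogenous factors, drives reporter expression in transfected human HepG2 cells. Exposure lasted 24 h; reporter mRNA was read by fluorescent capillary electrophoresis.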

[5] = target: human RAR-related Orphan Receptor gamma (RORg), RORC (gene 6097) (UniProt P51449); test: ATG_RORg_TRANS: Attagene TRANS-FACTORIAL HepG2 Assay for human RAR-related Orphan Receptor gamma (RORg) (AID 2283011)
Outline: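 Reporter transcripts from a transfected RORg-GAL4 chimera in HepG2 cells were quantified 24 h after dosing by RT-PCR, 6-FAM labelling, HpaI digestion and capillary electrophoresis; increases over DMSO baseline were fitted.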

[6] = ATG_XTT_Cytotoxicity: Cytotoxicity Assessment in the Attagene TRANS-FACTORIAL HepG2 Assay (AID 2283584)
Outline: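 Viability endpoint from XTT after 24 h chemical exposure of reporter-transfected human HepG2 liver cells; signal loss fitted relative to DMSO negative control.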

[7] = target: Oxysterols receptor LXR-alpha (Homo sapiens) (UniProt Q13133); test: ATG_LXRa_TRANS: Attagene TRANS-FACTORIAL HepG2 Assay for human Liver X Receptor alpha (LXRa) (AID 2282980); settings: HepG2 Attagene TRANS reporter, LXRa transactivation
Outline: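 Chemical-induced reporter mRNA measured by RT-PCR with fluorescent labelling and capillary electrophoresis after 24 h dosing of transiently transfected HepG2 cells expressing exogenous NR-Gal4 chimeras; increases scored against DMSO baseline.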

[8] = target: Cellular tumor antigen p53 (Homo sapiens) (UniProt P04637); test: ATG_p53_CIS: Attagene CIS-FACTORIAL HepG2 Assay for human p53 Transcription Factor (AID 2282994; active means hit-call score of the fitted dose curve at least 0.9, where 1 is the maximum; inactive means score below 0.9); settings: HepG2 p53 cis-element reporter, Attagene mRNA; actives raise or lower the signal
Outline: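 HepG2 cells transiently transfected with cis-regulated multiple reporter transcription units, dosed 24 h. Reporter mRNA measured by RT-PCR, 6-FAM primer extension, HpaI digestion and capillary electrophoresis; bidirectional fit relative to DMSO.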

[9] = target: human Vitamin D Receptor (VDR), VDR (gene 7421) (UniProt P11473); test: ATG_VDR_TRANS: Attagene TRANS-FACTORIAL HepG2 Assay for human Vitamin D Receptor (VDR) (AID 2283022)
Outline: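 Transactivation by an exogenous VDR-Gal4 chimera in transiently transfected HepG2 cells was measured as reporter transcript level 24 hours after chemical treatment. RT-PCR products were analysed by capillary electrophoresis and fitted in the positive direction relative to DMSO.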

[10] = CCTE_Harrill_HTTr_Viability_MCF7: CCTE's 6-hour Cell Viability Assessment for the High-Throughput Transcriptomics (HTTr) Platform, in MCF-7 cells cultured in DMEM + 10% fetal bovine serum, Harrill Lab (AID 2284010; active means hit-call score of the fitted dose curve at least 0.9, where 1 is the maximum; inactive means score below 0.9)
Outline: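 MCF-7 cells in DMEM + 10% FBS, 384-well, exposed 6 h to an eight-point dilution series. Membrane integrity scored by high-content imaging of propidium iodide exclusion; bidirectional fit versus DMSO.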

[11] = target: Retinoic acid receptor alpha (Homo sapiens) (UniProt P10276); test: ATG_DR5_RAR_CIS: Attagene CIS-FACTORIAL HepG2 Assay for human Retinoic Acid Receptor Alpha (RARE), DR5 submotif (AID 2282934; active means hit-call score of the fitted dose curve at least 0.9, where 1 is the maximum; inactive means score below 0.9); settings: HepG2 Attagene cis-factorial RARE DR5 reporter, mRNA; actives raise or lower the signal
Outline: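 HepG2 cells transiently transfected with multiplexed reporter units under cis (DR5 RARE) promoters, so endogenous transcription factor activity is measured. After 24 h compound exposure, reporter mRNA is quantified by RT-PCR with fluorescent labelling and capillary electrophoresis; bidirectional fitting versus DMSO.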

[12] = target: Nuclear receptor subfamily 1 group I member 3 (Homo sapiens) (UniProt Q14994); test: ATG_CAR_TRANS: Attagene TRANS-FACTORIAL HepG2 Assay for human Constitutive Androstane Receptor (CAR) (AID 2282969); settings: HepG2 Attagene TRANS-FACTORIAL CAR reporter;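 further: activators raise reporter mRNA above DMSO so AC50 marks induction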
Outline: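 HepG2 cells transiently transfected with multiplexed GAL4-UAS reporter units expressing chimeric NR-Gal4 proteins; compound exposure 24 h. Reporter mRNA measured by RT-PCR, 6-FAM labelling, HpaI digestion and capillary electrophoresis; gain-of-signal fitted against DMSO baseline.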

[13] = target: Glucocorticoid receptor (Homo sapiens) (UniProt P04150); test: ATG_GR_TRANS: Attagene TRANS-FACTORIAL HepG2 Assay for human Glucocorticoid Receptor (GR) (AID 2282978); settings: HepG2 Attagene TRANS GR reporter, mRNA transcription;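 further: activators score as hits since higher reporter transcript over DMSO is fitted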
Outline: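 In this trans-factorial format, exogenous NR-GAL4 chimeric proteins in transfected HepG2 cells regulate GAL4-UAS reporter transcription. After 24 h treatment, reporter mRNA induction relative to DMSO is read by RT-PCR and capillary electrophoresis.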

[14] = TOX21_p53_BLA_p2_viability: Viability Assessment in the Tox21 HCT-116 p53 Agonism Beta-lactamase Assay, Phase 2 (AID 2283591);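 further: compound exposure lasted 16 h at 37 °C; actives lower the ATP signal meaning cytotoxicity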
Outline: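 HCT-116 p53-bla cells (4000/well) rested 5 h at 37C, then received compounds in DMSO (217-fold dilution) for 16 h at 37C, 5% CO2. After the CCF4 read, CellTiter-Glo was added; ATP luminescence was read after 30 min at room temperature.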

[15] = TOX21_p53_BLA_p3_viability: Viability Assessment in the Tox21 HCT-116 p53 Agonism Beta-lactamase Assay, Phase 3 (AID 2283593);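 further: cells exposed to compound for 16 h before reading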
Outline: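 HCT-116 cells (4000/well) rested 5 h at 37C, then got DMSO compounds by pin tool (217-fold dilution) for 16 h at 37C, 5% CO2. After the bla read, CellTiter-Glo was added and luminescence read at 30 min, room temperature.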

[16] = TOX21_p53_BLA_p4_viability: Viability Assessment in the Tox21 HCT-116 p53 Agonism Beta-lactamase Assay, Phase 4 (AID 2283597);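 further: hits lower the luminescence signal meaning cytotoxicity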
Outline: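 Following a 16 h exposure at 37C, the treated HCT116 wells were first read for the FRET ratio. They were then lysed with CellTiter-Glo, and ATP luminescence was recorded after 30 min at room temperature.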

[17] = target: Bile acid receptor (Homo sapiens) (UniProt Q96RI1); test: ATG_IR1_CIS: Attagene CIS-FACTORIAL HepG2 Assay for human Nuclear Receptor Subfamily 1 Group H Member 4 (NR1H4), IR1 submotif (AID 2282946; active means hit-call score of the fitted dose curve at least 0.9, where 1 is the maximum; inactive means score below 0.9); settings: IR1 reporter transcription, actives raise or lower the signal
Outline: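 Transient MRTU transfection, HepG2; 24 h dosing; RNA → RT-PCR → 6-FAM primer extension → HpaI digest → capillary electrophoresis fluorescence. Gain/loss of signal fitted relative to DMSO.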

[18] = target: human RAR-related Orphan Receptor beta (RORb), RORB (gene 6096) (UniProt Q92753); test: ATG_RORb_TRANS: Attagene TRANS-FACTORIAL HepG2 Assay for human RAR-related Orphan Receptor beta (RORb) (AID 2283010)
Outline: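 HepG2 cells transiently transfected with GAL4-UAS reporter units expressing chimeric NR-Gal4 protein; reporter mRNA measured 24 h after dosing by RT-PCR, 6-FAM labelling and capillary electrophoresis. Gain-of-signal fitted relative to DMSO baseline.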

[19] = ACEA_ER_AUC_viability: ACEA Biosciences xCELLigence Real-Time Cell Analysis on Estrogen Receptor Agonism for Viability (AID 2283782);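 further: continuous compound exposure with impedance area under curve over 80 h; hit means loss of impedance signal meaning reduced cell growth or viability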
Outline: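 T-47D human breast cells in phenol red-free RPMI1640 with 10% charcoal-stripped FBS were dosed with an 8-point 1:4 dilution series from 100 uM top final concentration, in duplicate. Impedance-based growth was followed for 80 h; AUC analysed versus DMSO.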

[20] = target: human Peroxisome Proliferator-activated Receptor delta (PPARd), PPARD (gene 5467) (UniProt Q03181); test: ATG_PPARd_TRANS: Attagene TRANS-FACTORIAL HepG2 Assay for human Peroxisome Proliferator-activated Receptor delta (PPARd) (AID 2283002)
Outline: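 HepG2 cells transiently transfected with multiplexed GAL4-UAS reporter units and exogenous chimeric NR-Gal4 proteins; 24 h compound exposure. Reporter mRNA measured by RT-PCR, 6-FAM labelling, HpaI digestion and capillary electrophoresis; gain of signal versus DMSO.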

human Peroxisome Proliferator-activated Receptor delta (PPARd), PPARD (gene 5467), sequence (Q03181 whole entry, looked up, the tested form may be a part): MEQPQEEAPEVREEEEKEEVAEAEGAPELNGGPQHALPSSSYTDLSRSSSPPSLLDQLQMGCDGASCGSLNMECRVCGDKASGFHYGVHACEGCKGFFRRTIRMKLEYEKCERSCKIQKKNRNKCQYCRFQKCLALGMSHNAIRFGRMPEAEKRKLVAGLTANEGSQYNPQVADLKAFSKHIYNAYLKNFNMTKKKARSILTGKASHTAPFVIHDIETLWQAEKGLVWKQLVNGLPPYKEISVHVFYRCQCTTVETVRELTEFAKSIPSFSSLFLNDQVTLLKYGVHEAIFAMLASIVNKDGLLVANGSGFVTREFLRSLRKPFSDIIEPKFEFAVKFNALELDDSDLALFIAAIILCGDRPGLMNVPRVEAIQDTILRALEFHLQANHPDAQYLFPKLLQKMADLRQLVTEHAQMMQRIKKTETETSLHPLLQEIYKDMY
Glucocorticoid receptor (Homo sapiens), sequence (P04150 whole entry, looked up, the tested form may be a part): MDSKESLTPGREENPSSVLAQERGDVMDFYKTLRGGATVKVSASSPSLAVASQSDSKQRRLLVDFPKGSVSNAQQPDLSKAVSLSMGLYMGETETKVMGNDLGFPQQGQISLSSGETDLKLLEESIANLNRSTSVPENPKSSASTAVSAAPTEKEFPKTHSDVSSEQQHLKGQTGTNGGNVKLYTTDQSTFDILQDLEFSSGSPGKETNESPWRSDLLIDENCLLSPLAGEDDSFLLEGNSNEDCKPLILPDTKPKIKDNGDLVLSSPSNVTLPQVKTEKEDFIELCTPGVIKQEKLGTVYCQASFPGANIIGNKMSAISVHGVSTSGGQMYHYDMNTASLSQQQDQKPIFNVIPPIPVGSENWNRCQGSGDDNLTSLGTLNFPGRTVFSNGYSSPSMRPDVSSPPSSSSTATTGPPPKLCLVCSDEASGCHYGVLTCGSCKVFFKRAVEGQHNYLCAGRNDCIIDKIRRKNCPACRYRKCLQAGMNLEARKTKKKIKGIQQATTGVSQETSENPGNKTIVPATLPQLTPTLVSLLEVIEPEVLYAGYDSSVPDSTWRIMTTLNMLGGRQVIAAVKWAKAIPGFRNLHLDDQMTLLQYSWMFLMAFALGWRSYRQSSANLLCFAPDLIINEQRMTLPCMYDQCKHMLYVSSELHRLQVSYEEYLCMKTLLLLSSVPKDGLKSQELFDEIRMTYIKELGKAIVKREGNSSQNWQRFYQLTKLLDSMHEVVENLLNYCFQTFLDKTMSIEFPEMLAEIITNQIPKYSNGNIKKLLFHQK
Nuclear receptor subfamily 1 group I member 3 (Homo sapiens), sequence (Q14994 whole entry, looked up, the tested form may be a part): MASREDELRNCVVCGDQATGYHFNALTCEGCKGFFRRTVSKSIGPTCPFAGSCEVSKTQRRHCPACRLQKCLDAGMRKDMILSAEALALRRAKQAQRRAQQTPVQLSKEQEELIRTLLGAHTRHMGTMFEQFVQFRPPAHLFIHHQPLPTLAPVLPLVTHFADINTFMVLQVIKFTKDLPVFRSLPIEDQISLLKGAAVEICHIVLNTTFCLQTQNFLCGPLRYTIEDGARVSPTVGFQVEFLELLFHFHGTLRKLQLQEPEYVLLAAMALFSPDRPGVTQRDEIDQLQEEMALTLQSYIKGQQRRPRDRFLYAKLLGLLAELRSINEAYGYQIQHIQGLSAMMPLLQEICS
Oxysterols receptor LXR-beta (Homo sapiens), sequence (P55055 whole entry, looked up, the tested form may be a part): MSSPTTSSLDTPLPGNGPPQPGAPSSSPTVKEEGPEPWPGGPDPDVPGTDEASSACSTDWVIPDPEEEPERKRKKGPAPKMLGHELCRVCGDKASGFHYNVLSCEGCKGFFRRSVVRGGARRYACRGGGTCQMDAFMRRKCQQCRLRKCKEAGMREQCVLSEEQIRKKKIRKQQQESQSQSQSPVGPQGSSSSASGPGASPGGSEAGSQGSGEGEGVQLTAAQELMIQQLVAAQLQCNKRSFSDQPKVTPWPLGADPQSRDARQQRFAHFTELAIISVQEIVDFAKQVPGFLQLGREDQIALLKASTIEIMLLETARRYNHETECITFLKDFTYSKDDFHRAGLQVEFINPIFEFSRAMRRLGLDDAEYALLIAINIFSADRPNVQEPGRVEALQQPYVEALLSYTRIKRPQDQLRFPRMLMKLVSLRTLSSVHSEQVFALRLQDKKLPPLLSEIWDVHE
human RAR-related Orphan Receptor beta (RORb), RORB (gene 6096), sequence (Q92753 whole entry, looked up, the tested form may be a part): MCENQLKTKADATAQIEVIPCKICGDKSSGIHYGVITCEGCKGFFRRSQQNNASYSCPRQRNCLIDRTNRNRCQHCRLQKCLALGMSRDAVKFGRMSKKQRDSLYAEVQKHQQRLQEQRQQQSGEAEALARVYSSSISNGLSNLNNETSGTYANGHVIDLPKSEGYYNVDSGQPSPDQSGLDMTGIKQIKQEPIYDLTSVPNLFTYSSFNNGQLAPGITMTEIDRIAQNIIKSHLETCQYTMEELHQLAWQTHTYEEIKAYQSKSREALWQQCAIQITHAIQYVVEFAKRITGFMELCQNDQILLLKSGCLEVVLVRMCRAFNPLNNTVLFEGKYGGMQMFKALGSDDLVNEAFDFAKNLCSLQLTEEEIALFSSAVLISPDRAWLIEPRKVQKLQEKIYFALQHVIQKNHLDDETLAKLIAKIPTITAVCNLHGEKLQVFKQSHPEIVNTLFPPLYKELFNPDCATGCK
Retinoic acid receptor alpha (Homo sapiens), sequence (P10276 whole entry, looked up): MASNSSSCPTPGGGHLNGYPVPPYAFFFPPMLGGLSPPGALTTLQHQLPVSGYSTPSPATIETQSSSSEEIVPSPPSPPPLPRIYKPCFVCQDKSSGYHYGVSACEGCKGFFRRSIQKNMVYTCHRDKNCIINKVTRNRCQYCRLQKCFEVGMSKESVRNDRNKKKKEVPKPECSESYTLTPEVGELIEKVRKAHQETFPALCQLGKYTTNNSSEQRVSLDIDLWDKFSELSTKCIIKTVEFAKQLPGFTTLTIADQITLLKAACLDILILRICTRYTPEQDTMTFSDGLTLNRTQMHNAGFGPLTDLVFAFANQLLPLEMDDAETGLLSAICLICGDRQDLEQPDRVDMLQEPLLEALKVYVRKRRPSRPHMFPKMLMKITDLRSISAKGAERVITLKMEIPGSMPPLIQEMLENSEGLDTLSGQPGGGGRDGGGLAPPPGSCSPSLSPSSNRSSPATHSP
Bile acid receptor (Homo sapiens), sequence (Q96RI1 whole entry, looked up): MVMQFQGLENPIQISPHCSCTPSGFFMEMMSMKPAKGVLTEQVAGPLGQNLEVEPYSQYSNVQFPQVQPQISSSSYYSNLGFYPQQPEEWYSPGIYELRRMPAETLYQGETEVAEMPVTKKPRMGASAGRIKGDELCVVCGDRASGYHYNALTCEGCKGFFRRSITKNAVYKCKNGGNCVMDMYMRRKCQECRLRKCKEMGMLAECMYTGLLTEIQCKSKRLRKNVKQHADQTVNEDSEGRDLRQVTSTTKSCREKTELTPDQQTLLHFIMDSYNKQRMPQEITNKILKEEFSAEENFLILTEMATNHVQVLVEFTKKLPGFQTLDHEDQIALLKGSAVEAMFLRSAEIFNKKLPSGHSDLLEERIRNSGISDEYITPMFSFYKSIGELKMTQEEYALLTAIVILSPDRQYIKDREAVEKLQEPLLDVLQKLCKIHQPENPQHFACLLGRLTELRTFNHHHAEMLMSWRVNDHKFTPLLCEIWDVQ
human RAR-related Orphan Receptor gamma (RORg), RORC (gene 6097), sequence (P51449 whole entry, looked up, the tested form may be a part): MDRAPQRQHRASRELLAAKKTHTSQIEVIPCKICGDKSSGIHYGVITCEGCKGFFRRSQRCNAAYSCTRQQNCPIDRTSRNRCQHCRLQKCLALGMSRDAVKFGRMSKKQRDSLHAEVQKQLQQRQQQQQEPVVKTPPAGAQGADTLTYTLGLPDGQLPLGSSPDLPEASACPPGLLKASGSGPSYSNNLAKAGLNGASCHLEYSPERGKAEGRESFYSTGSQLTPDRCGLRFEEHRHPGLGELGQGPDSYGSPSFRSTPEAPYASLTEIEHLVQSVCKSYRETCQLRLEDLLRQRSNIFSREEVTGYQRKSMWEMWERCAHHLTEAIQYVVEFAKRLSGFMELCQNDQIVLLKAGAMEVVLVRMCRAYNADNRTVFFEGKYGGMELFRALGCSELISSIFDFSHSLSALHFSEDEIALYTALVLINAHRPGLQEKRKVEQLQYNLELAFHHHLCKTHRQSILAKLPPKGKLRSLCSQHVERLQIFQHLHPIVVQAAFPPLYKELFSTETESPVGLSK
human Vitamin D Receptor (VDR), VDR (gene 7421), sequence (P11473 whole entry, looked up, the tested form may be a part): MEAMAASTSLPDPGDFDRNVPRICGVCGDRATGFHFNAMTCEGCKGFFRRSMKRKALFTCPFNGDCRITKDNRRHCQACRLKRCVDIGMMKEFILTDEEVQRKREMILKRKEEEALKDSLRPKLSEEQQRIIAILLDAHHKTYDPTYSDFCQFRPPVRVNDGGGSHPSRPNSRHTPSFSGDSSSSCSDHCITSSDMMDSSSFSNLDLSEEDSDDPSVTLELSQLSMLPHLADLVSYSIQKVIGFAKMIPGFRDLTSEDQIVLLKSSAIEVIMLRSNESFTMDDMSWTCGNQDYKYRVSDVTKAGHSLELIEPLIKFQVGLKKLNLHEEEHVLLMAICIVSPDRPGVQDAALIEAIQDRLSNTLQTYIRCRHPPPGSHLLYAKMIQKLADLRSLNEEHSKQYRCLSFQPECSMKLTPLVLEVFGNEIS
Cellular tumor antigen p53 (Homo sapiens), sequence (P04637 whole entry, looked up): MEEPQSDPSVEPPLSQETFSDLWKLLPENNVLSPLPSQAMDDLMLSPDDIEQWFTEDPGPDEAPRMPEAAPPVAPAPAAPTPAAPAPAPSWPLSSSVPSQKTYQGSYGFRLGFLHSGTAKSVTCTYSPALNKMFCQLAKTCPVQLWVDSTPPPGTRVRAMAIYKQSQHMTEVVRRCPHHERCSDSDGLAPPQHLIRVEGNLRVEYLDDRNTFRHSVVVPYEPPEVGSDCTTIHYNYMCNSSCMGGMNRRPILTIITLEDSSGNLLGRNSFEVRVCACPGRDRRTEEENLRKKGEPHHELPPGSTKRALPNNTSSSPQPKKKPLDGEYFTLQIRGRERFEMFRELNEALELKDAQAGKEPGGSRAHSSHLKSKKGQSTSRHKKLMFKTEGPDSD

CCNCC
outcome [1]: inactive | outcome [2]: inactive | outcome [3]: inactive | outcome [4]: inactive | outcome [5]: inactive | outcome [6]: inactive

Nc1ccccc1
outcome [3]: inactive | outcome [7]: inactive | outcome [4]: inactive | outcome [8]: inactive | outcome [9]: inactive | outcome [10]: inactive

N#Cc1cc(I)c(O)c(I)c1
outcome [11]: inactive | AC50 [1]: 29.1 µM (active) | outcome [12]: inactive | outcome [2]: inactive | outcome [3]: inactive | outcome [13]: inactive | outcome [4]: inactive | outcome [8]: inactive | outcome [9]: inactive | outcome [6]: inactive | outcome [14]: inactive | outcome [15]: inactive | outcome [16]: inactive | outcome [10]: inactive

c1ccc2c(c1)CCCC2
outcome [17]: inactive | outcome [2]: inactive | outcome [3]: inactive | outcome [13]: inactive | outcome [4]: inactive | outcome [8]: inactive | outcome [18]: inactive | outcome [5]: inactive | outcome [9]: inactive | outcome [15]: inactive | outcome [16]: inactive | outcome [19]: inactive

O=C(O)C(Br)Br
outcome [17]: inactive | outcome [2]: inactive | outcome [3]: inactive | outcome [13]: inactive | outcome [8]: inactive | outcome [5]: inactive | outcome [14]: inactive | outcome [15]: inactive | outcome [16]: inactive | outcome [19]: inactive

Cc1cc(C)c(C2=C(OC(=O)CC(C)(C)C)C3(CCCC3)OC2=O)c(C)c1
outcome [17]: inactive | outcome [12]: inactive | outcome [2]: inactive | outcome [3]: inactive | outcome [6]: inactive | outcome [19]: inactive

C=CC(=O)OCCO
outcome [8]: inactive | outcome [20]: inactive | outcome [18]: inactive | outcome [9]: inactive | outcome [6]: inactive | outcome [15]: inactive | AC50 [19]: 46.4 µM (active)

N#CCCCl
outcome [11]: inactive | outcome [12]: inactive | outcome [3]: inactive | outcome [13]: inactive | outcome [8]: inactive | outcome [5]: inactive | outcome [9]: inactive | outcome [14]: inactive | outcome [15]: inactive | outcome [16]: inactive

c1ccc(Nc2ccc3ccccc3c2)cc1
outcome [11]: inactive | outcome [17]: inactive | outcome [12]: inactive | outcome [2]: inactive | outcome [13]: inactive | outcome [4]: inactive | outcome [8]: inactive | outcome [20]: inactive | AC50 [14]: 63.2 µM (active) | outcome [14]: inactive | outcome [15]: inactive | AC50 [16]: 73.9 µM (active) and 83 µM (active) | AC50 [19]: 87.1 µM (active)

CCC1CCC(=O)O1 (stereo not drawn)
outcome [11]: inactive | outcome [20]: inactive | outcome [5]: inactive | outcome [9]: inactive | outcome [19]: inactive

CC=Cc1ccc2c(c1)OCO2
outcome [11]: inactive | outcome [12]: inactive | outcome [2]: inactive | outcome [4]: inactive | outcome [20]: inactive | outcome [18]: inactive | outcome [5]: inactive | outcome [9]: inactive | outcome [6]: inactive | outcome [15]: inactive | outcome [16]: inactive | outcome [19]: inactive

O=C(O)CCl
outcome [11]: inactive | outcome [2]: inactive | outcome [18]: inactive | outcome [5]: inactive | outcome [19]: inactive

O=C1C=CC(=O)C=C1
outcome [12]: inactive | outcome [4]: inactive | outcome [18]: inactive | outcome [6]: inactive | outcome [14]: inactive | AC50 [15]: 72.3 µM (active) and 76.5 µM (active) | outcome [16]: inactive | AC50 [19]: 73.5 µM (active) | outcome [10]: inactive

COC(=O)COc1ccc(Cl)cc1Cl
outcome [11]: inactive | outcome [2]: inactive | outcome [3]: inactive | outcome [18]: inactive | outcome [5]: inactive | outcome [14]: inactive | outcome [15]: inactive | outcome [16]: inactive
